Compound activity (PubChem BioAssay)
Most compounds without a hit are left out; they make up all but 7.9% or so of the library.
MCF10A rereplic = DNA re-replication induction in MCF 10a cells; MCF 10A DNA re-replication, Hoechst nuclear intensity, 48 h; Potency, µM (series often up to 46.1 µM), actives largely listed as activators; 350,000 compounds, 2.9% hits; AID 624296; also: nearly all actives have a fitted effect of over 50% in size
HT1080-NT tox = kills 2HG-producing HT-1080-NT fibrosarcoma cells; AID 686970; 360,000 compounds, 1.6% hits; HT-1080-NT fibrosarcoma viability, CellTiter-Glo ATP luminescence, 48 h; Potency, µM (doses to about 46.1 µM), actives largely listed as cytotoxic;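 also: NT is the 2HG producing partner of a matched IDH1 knockdown line; nearly all actives have a fitted effect of over 55% in size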
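HT-1080-NT fibrosarcoma cells (2HG-overproducing), 750 cells/well in RPMI with 5% FBS, dosed after 2 h and incubated 48 h at 37C. CellTiter-Glo luminescence normalized to DMSO and no-cell wells; concentration-response curves fitted and classed.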
HT1080 IDH1KD tx = toxicity to HT-1080 IDH1 knockdown cells (counter line) | 360,000 compounds, 2% hits | Potency, µM (titrated, usually from 46.1 µM), actives largely listed as cytotoxic | HT-1080 IDH1 knockdown viability, ATP luminescence, 48 h | AID 686971
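In this qHTS, HT-1080 cells depleted of IDH1 are exposed for 48 h at 37 °C to compound titrations. Toxicity is scored from CellTiter-Glo luminescence, with DMSO as full viability and medium alone as none.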
KB-3-1 tox = kills parental KB-3-1 adenocarcinoma cells. KB-3-1 viability, CellTiter-Glo ATP luminescence, 72 h. Potency, µM (titrated, usually from 46.1 µM), hits mostly cytotoxic. 400,000 compounds, 1.4% hits. AID 1347075; also: nearly all actives have a fitted effect of over 60% in size
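Screening of KB-3-1 cells (DMEM, 10% FBS, phenol-red free) ran from lowest to highest compound concentration; after 72 h at 37 °C viability was read luminescently and curves fitted.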
SW480 rereplic = DNA re-replication induction in SW480 cells | SW480 DNA re-replication, Hoechst DNA content imaging, 48 h | Potency, µM (highest dose often 46.1 µM), usual class: activators | 340,000 compounds, 1.8% hits | AID 624297; also: nearly all actives have a fitted effect of over 55% in size
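SW480 cells exposed to compounds for 48 hr at 37 C, 5% CO2, then Hoechst-stained 40 min. Nuclear DNA content imaged by fluorescence scanning (405 nm excitation, 500-530 nm emission); re-replication scored as increased high-intensity nuclei.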
KB-V1 MDR tox = KB-V1 MDR subline cytotoxicity | KB-V1 MDR cells viability, CellTiter-Glo, 72 h | Potency, µM (titrated, usually from 46.1 µM), usual class: cytotoxic | 400,000 compounds, 3.4% hits; also: nearly all actives have a fitted effect of over 60% in size
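KB-V1 MDR subline cells in DMEM (phenol-red free, 10% FBS) exposed to compounds in qHTS concentration series for 72 h at 37 degrees C. Viability read by CellTiter-Glo luminescence; concentration-effect curves fitted after normalization and correction.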
Hits are given with their value; n = inactive; u = inconclusive; x = not tested or not shown. Calls follow the shape of the dose curve; as a rule, active = well fitted curve in the direction sought with a large enough effect; inconclusive = small, poorly fitted or top-dose-only effect, or another doubt; inactive = no such curve, though single readings can be large; an effect the other way counts as inactive or inconclusive.

SMILES | MCF10A rereplic | HT1080-NT tox | HT1080 IDH1KD tx | KB-3-1 tox | SW480 rereplic | KB-V1 MDR tox
O=C(Nc1ccc(F)cc1)Nc1nnc(Cc2ccccc2F)s1 | n | n | n | n | n | 18µM
Cc1cc(C(=O)NC2CCCc3c2cnn3-c2ccc(C)c(C)c2)nc(C)n1 (configuration not stated) | n | n | n | n | n | u
Cc1ccc(-c2cc(-c3ccc(C)cc3O)[nH]n2)cc1 | n | n | n | n | n | n
Cc1cc(C)c(NC(=O)CSc2nnc(-c3ccncc3)n2Cc2ccco2)c(Cl)c1 | n | n | n | u | n | 23µM
Cc1cc(=O)n(Cc2ccccc2Cl)c2c1c(C)nn2-c1ccccc1 | x | x | x | n | x | n
O=C(c1ccccn1)N1N=C2/C(=C/c3ccccc3)CCCC2C1c1ccccc1 (configuration not stated) | n | n | n | n | u | n
Cc1ccc2nc(-c3ccncc3)c(NC3CCCCC3)n2c1 | n | n | n | u | n | 21µM
Cc1[nH]nc(N=CC2=C(O)CC(c3ccco3)CC2=O)c1-c1ccc(Cl)cc1 (configuration not stated) | n | n | n | n | n | 16.4µM
COc1ccc(/C=N/NC(=O)CCC(=O)Nc2ccccc2)cc1OC | n | n | n | n | n | n
COc1ccc(C(=O)N2CCN(c3ccc([N+](=O)[O-])c(NCCc4ccc(OC)c(OC)c4)c3)CC2)cc1 | n | 1.16µM | u | u | n | u
CC(C)(C)c1ccc(/C=C/C(=O)Nc2ccncc2)cc1 | u | u | u | n | u | u
CN(C)CC(=O)N[C@@H]1CC[C@@H](CCNS(=O)(=O)c2ccccc2)O[C@@H]1CO | x | n | n | n | x | n
Cc1ccc(C(=O)Nc2ccc(C)c(S(=O)(=O)Nc3ccccc3Cl)c2)s1 | u | n | u | 23µM | n | u
O=C(/C=C/c1ccccc1)c1ccc(NC2=NCCCS2)cc1 | 18µM | n | n | u | u | 21µM
COc1ccc(CCNC(=O)c2cc3c(=O)n4cccc(C)c4nc3n(CCCN3CCOCC3)c2=N)cc1 | u | u | n | n | 2.59µM | n
CN1CCN(c2ccccc2NC(=O)c2ccc(-c3cccc([N+](=O)[O-])c3)o2)CC1 | u | n | n | n | u | n
Cc1ccc(Oc2ccc(S(=O)(=O)N3CCOCC3)cc2C(N)=O)c(-n2nc3ccccc3n2)c1 | 4.6µM | u | 4.1µM | 6.5µM | 5.2µM | 18µM
O=C(CSc1ccc(-c2ccco2)nn1)Nc1ccccc1 | n | n | n | n | n | 18.4µM
Cc1cccc[n+]1CCCCCCCCCC[n+]1ccccc1C | n | n | n | 1.5µM | n | n
O=C(Nc1ccccc1)C1CCN(C(=O)c2ccco2)CC1 | n | n | n | n | n | n
Cc1ccc(S(=O)(=O)N2Cc3ccccc3CC2C(=O)N(C)C)cc1 (configuration not stated) | x | n | n | n | x | n
COc1ccccc1N1CCN(C(=O)c2ccc3nc(-c4ccco4)c(-c4ccco4)nc3c2)CC1 | 23.1µM | u | u | u | u | 23.1µM
C=CCNC(=O)C(=O)NCC1CCCN1S(=O)(=O)c1cccs1 (configuration not stated) | n | n | n | n | n | n
CN1CCc2c(OCC(=O)N3CCC(Cc4ccccc4)CC3)cccc2C1=O | n | n | n | 18µM | n | u
COc1cc(Nc2nc3c(S(=O)(=O)c4ccccc4)nnn3c3ccc(Cl)cc23)cc(OC)c1 | x | x | x | n | x | n
SMILES | MCF10A rereplic | HT1080-NT tox | HT1080 IDH1KD tx | KB-3-1 tox | SW480 rereplic | KB-V1 MDR tox
O=C(NCCOc1ccccc1)c1n[nH]c(=O)c2ccccc12 | n | n | u | n | n | 23µM
O=c1c([N+](=O)[O-])c(O)c2ccccc2n1Cc1ccccc1 | n | n | n | n | n | n
O=c1c2ccccc2c(-c2ccc(O)cc2)nn1-c1cccc(C(F)(F)F)c1 | u | u | 21µM | u | u | 13µM
CCN(CC)S(=O)(=O)c1cccc(-c2nnc(SCCOc3ccccc3)o2)c1 | n | u | n | u | n | 16µM
CCCOc1cccc(C2c3c(oc4cc(C)c(C)cc4c3=O)C(=O)N2CCCN2CCOCC2)c1 (configuration not stated) | x | x | x | u | x | n
O=S(=O)(NCC(c1ccccc1)N1CCC(O)CC1)c1ccc(Cl)cc1 (configuration not stated) | n | n | n | n | n | n
Cn1c(=O)c2ccccc2n2c(CCl)nnc12 | u | u | u | u | 16µM | u
CCOc1ccc(C)cc1S(=O)(=O)n1cnc2ccccc21 | 23.1µM | 9.2µM | 13µM | 13µM | u | u
COc1ccc(-c2nc(-n3c(C)c(C(C)=O)c(C(C)=O)c3C)sc2C)cc1OC | u | n | n | n | n | 15µM
CCSc1nnc(NC(=O)c2ccc(C)o2)s1 | n | n | n | n | n | 18.4µM
COc1cc(S(=O)(=O)N(Cc2ccco2)C2CCCC2)ccc1-n1cnnn1 | n | n | n | n | n | n
O=[N+]([O-])c1ccc(Nc2nc(NCCN3CCOCC3)nc(Nc3ccc(I)cc3)n2)cc1 | x | x | x | u | x | n
O=C(Nc1ccc(N2CCN(c3ccc(C(F)(F)F)cn3)CC2)nc1)c1cccs1 | n | n | n | n | u | n
Cc1ccc(CNC(=O)c2cccc(Nc3nc4ccccc4n4nnnc34)c2)cc1 | x | x | x | n | x | u
O=C(Nc1ccccc1F)c1nc(SCc2ccccc2F)ncc1Cl | x | x | x | n | x | n
Cc1ccc(S(=O)(=O)NC(=O)NC2=NC(C)(C)N(c3ccc(Cl)c(Cl)c3)C(N)=N2)cc1 | x | 3.3µM | 1.6µM | u | x | n
CCOC(=O)c1cc(C)nn1-c1nc(Cl)cc(OC)n1 | n | n | n | n | n | n
O=C1CCC[C@@H]2CC(Nc3ccccc3)C[C@@H]3CCN1[C@H]23 (some centres not stated) | x | x | x | n | x | n
COc1ccccc1N/C(N)=N/c1nc(C)cc(C)n1 | u | n | n | n | n | n
CCn1c(SCC(=O)N/N=C/C(C)=C/c2ccco2)nnc1-c1ccccc1 | n | n | n | n | n | 15µM
O=C1OCC(CO)(CO)N=C1NNc1ccccc1Cl | n | 10µM | n | n | n | n
COc1cc(C(=O)c2cc3c(cc2C)OCO3)cc(OC)c1OC | x | u | u | 0.16µM | x | 0.41µM
